From PMC10726135, “HNF4α isoforms regulate the circadian balance between carbohydrate and lipid metabolism in the liver”
In all, about 18,000 sequences were measured (“log2 normalized intensity”: median about 0.39, highest 2% from about 6.6 on). Many of the other results were omitted from the sample, so the highest values are more common in it than they were.

Target: T1, HNF4alpha2 (COS-7 nuclear extract) (Homo sapiens, UniProt P41235 1-474)
T1 sequence: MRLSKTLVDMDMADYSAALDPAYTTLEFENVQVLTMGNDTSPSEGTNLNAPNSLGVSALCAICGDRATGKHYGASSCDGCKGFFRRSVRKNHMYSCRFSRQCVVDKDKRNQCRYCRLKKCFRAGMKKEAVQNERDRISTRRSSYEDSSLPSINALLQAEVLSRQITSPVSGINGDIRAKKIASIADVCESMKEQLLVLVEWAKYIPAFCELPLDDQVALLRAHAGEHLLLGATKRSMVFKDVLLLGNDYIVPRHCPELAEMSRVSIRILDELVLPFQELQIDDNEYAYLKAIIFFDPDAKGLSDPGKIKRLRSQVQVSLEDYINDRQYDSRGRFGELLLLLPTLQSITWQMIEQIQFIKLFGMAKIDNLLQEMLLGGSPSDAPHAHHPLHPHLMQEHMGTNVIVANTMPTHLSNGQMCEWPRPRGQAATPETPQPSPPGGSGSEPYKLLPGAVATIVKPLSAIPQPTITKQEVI
Assay: protein-binding microarray; COS-7 nuclear extract on double-stranded Agilent 4x180k PBM; binding buffer, salt, pH and temperature not given in the material; high values mean tight binding
Conditions: chain copies: 2; label: 3' end of strand 1 on the slide; dsDNA, one strand shown
Summary of the method: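 Using CaPO4, COS-7 cells were transiently transfected with a human HNF4α isoform expression vector, and their nuclear extracts were applied to a custom Agilent SurePrint G3 4x180k double-stranded oligonucleotide array (~60 nt; ~44,000 test sequences in quadruplicate). Bound HNF4α was imaged at 2-µm resolution with an Agilent G2565CA scanner. Agilent software supplied the background-corrected, normalized gProcessedSignal that serves as the binding signal.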

| Sequence | binding signal [log2 normalized intensity] |
| --- | --- |
| GTCCTTGATAAGCAAGATGACTTTGGTCTAGCCTAGGGAGATTAGAGTATCGGTCGA | 1.78 |
| CACAGCTCGACCTTTGACCTTCGGCTTCCCGCCTAGGGAGATTAGAGTATCGGTCGA | 8.84 |
| CTTTAGCACCTTCATCCAAAGATGACCTTTGCCTAGGGAGATTAGAGTATCGGTCGA | 7.62 |
| TCCTGCCTTGGAGAAGTGAACTTTGCCCTCGCCTAGGGAGATTAGAGTATCGGTCGA | 10.2 |
| TTTGGAATTCCCTGCAAGGACAAAGGTCATGCCTAGGGAGATTAGAGTATCGGTCGA | 6.87 |
| TTCTGCCTTATCAGCGGCCCTGTGCTGCCCGCCTAGGGAGATTAGAGTATCGGTCGA | 0.0914 |
| ACCTTTGCCCTGGATCTTGAAGCAGAAAACGCCTAGGGAGATTAGAGTATCGGTCGA | 1.58 |
| GTCAGAGTGCTGCATGCAAAAAGGCTGACCGCCTAGGGAGATTAGAGTATCGGTCGA | 1.41 |
| GGGCAGGGTCAGAACCTGCCCATGACCTTTGCCTAGGGAGATTAGAGTATCGGTCGA | 5.92 |
| CCTTTTATTTTCTTATCTGCCTAGGCATTTGCCTAGGGAGATTAGAGTATCGGTCGA | 1.33 |
| ACTTTGGACTTGGGACTTTCGAGTTAATGCGCCTAGGGAGATTAGAGTATCGGTCGA | 4.12 |
| GGGAAACACAGACTCCAAAGAATGGAAGGCGCCTAGGGAGATTAGAGTATCGGTCGA | -0.871 |
| CAAGCTTGATCCAGGATCCTTCTTGACCAGGCCTAGGGAGATTAGAGTATCGGTCGA | 0.316 |
| CTGATCAAAGGTCATTGGTATTGATAGCGCGCCTAGGGAGATTAGAGTATCGGTCGA | 4.8 |
| TCCAGGCTTGTCCTTTTGACCACAGTTATCGCCTAGGGAGATTAGAGTATCGGTCGA | 2.33 |
| AGACCTTTGACATCACCTAACTTGTGGCTGGCCTAGGGAGATTAGAGTATCGGTCGA | 0.674 |
| ACTTTAACCTTTAGATTACTAGGAATTGATGCCTAGGGAGATTAGAGTATCGGTCGA | 0.914 |
| CCCTACTGTACCCTATGCACCCCACAGTGCGCCTAGGGAGATTAGAGTATCGGTCGA | 2.11 |
| GGAGAGCTAGTAAGGAGCTGAGTCATAGTGGCCTAGGGAGATTAGAGTATCGGTCGA | -0.825 |
| GAGAGTTTTCCTTGGCTGTGCTGCCCTTTGGCCTAGGGAGATTAGAGTATCGGTCGA | 3.6 |
| GAAAAGGCCTGACCTTTGCCCTCTGGCCCTGCCTAGGGAGATTAGAGTATCGGTCGA | 9.1 |
| CAACTTTCTCCTCCAGGACCTTGCCCTTTAGCCTAGGGAGATTAGAGTATCGGTCGA | 4.23 |

| Sequence | binding signal [log2 normalized intensity] |
| --- | --- |
| CGACCTCCCCGTCACCCTCCCCGCCACCCCGCCTAGGGAGATTAGAGTATCGGTCGA | 6.67 |
| ACCTGGAACTGAAAGAGACCTTTGACATCAGCCTAGGGAGATTAGAGTATCGGTCGA | 4.5 |
| TAGCCTTATCTCAGATGAGACTTTGGACTTGCCTAGGGAGATTAGAGTATCGGTCGA | 7.96 |
| GTAGTGGGGAGGGCATGGACTTTGGAATTAGCCTAGGGAGATTAGAGTATCGGTCGA | 7.37 |
| ACCACTTTGAAATAGTGACCTCTGCTGGCCGCCTAGGGAGATTAGAGTATCGGTCGA | 2.65 |
| CAGGGTGGGGTCTCGCTGCTTCGGCCTTTGGCCTAGGGAGATTAGAGTATCGGTCGA | 1.33 |
| ACCAGACTACCTCTTTAGGCTGGACTCTGAGCCTAGGGAGATTAGAGTATCGGTCGA | 3.96 |
| TCAGCCCACAGGTCAATCCAGGTTGCTGCCGCCTAGGGAGATTAGAGTATCGGTCGA | -0.646 |
| TCCCTTTAGTGGAGTATAGGAACATGAACTGCCTAGGGAGATTAGAGTATCGGTCGA | 1.96 |
| TCCCCACTTATTACCGGTGTGACTTTGGTTGCCTAGGGAGATTAGAGTATCGGTCGA | 2.1 |
| CTGGCTTTCATTCCACTGACTTGCAACCTTGCCTAGGGAGATTAGAGTATCGGTCGA | 0.803 |
| TGCTTTCTTATCTGGGGGCCATTCCTCTATGCCTAGGGAGATTAGAGTATCGGTCGA | 1.1 |
| AGAAATCCACACAGCACTGACCTTTGAGAGGCCTAGGGAGATTAGAGTATCGGTCGA | 4.92 |
| AAAAGGATGCTAGGTTTGTGAGTCCAAAGGGCCTAGGGAGATTAGAGTATCGGTCGA | 4.16 |
| TGGGTTCTTGCCCTTTGGTCTGGAACACAGGCCTAGGGAGATTAGAGTATCGGTCGA | 3.31 |
| CTTTATCTAGATAAGTTTATTTACTTATGTGCCTAGGGAGATTAGAGTATCGGTCGA | 1.49 |
| CTCTCAACTCAGTGAGGGCTATTGACAAAGGCCTAGGGAGATTAGAGTATCGGTCGA | -0.637 |
| GAATCAATGCCTGATTCCAAAGTCCACTTTGCCTAGGGAGATTAGAGTATCGGTCGA | 6.91 |
| GGCCTTTGGACCCAGACTGAATCACACTACGCCTAGGGAGATTAGAGTATCGGTCGA | 3.76 |
| GCCTTGCTGAGGAATTTGGACTTCAGCCCAGCCTAGGGAGATTAGAGTATCGGTCGA | 6.11 |
| CAAATTGCTGACTTTCTGTGTCTTGGCAGTGCCTAGGGAGATTAGAGTATCGGTCGA | 1.59 |
| ACTGTAACCTTTGCCCCCCTGGGCTCAAGCGCCTAGGGAGATTAGAGTATCGGTCGA | 5.81 |

| Sequence | binding signal [log2 normalized intensity] |
| --- | --- |
| AAGGCTAGTCTTCTTTGGGGCTTAGATAGCGCCTAGGGAGATTAGAGTATCGGTCGA | 0.431 |
| AGTATATTGGCTTGGCTGTGTCCCTTGACCGCCTAGGGAGATTAGAGTATCGGTCGA | 3.04 |
| TTGCTTAAGCATAGCAAAAGTGACCTTTGCGCCTAGGGAGATTAGAGTATCGGTCGA | 8.56 |
| TGATAAGCAAGATGACTTTGGTCTAGACACGCCTAGGGAGATTAGAGTATCGGTCGA | 0.829 |
| CTTTGGTATGGACTGATATTCAAACAGGTCGCCTAGGGAGATTAGAGTATCGGTCGA | 1.31 |
| CTGACCTCTTTTGGATTTTTCCATATCTGTGCCTAGGGAGATTAGAGTATCGGTCGA | 1.74 |
| GGGTTTGTTTTTTGCCCTTTGTACCCACACGCCTAGGGAGATTAGAGTATCGGTCGA | 7.67 |
| TCCCTTCCCCCCTCCTCATTGAGAGTTTTAGCCTAGGGAGATTAGAGTATCGGTCGA | 4.2 |
| TTGCCCACCAATGATCAAAGGTTAGTCTTAGCCTAGGGAGATTAGAGTATCGGTCGA | 3.63 |
| GGCTTCTGGACTATGCCTTGAACTTTAAGGGCCTAGGGAGATTAGAGTATCGGTCGA | 2.21 |
| GCATTAACATCAACATGGACTTTGAGTCATGCCTAGGGAGATTAGAGTATCGGTCGA | 6.21 |
| TGATTTGTATGATCTTGGGTATATCCTTTAGCCTAGGGAGATTAGAGTATCGGTCGA | 1.54 |
| TATGGATAGGCACATATTGGATCTCTGGTAGCCTAGGGAGATTAGAGTATCGGTCGA | 0.865 |
| TGGACTTTGGTCCTGGTCAGACTTGCCACGGCCTAGGGAGATTAGAGTATCGGTCGA | 4.5 |
| TCAAAGGGCTTAATCTTTCCTGCCTGCCGGGCCTAGGGAGATTAGAGTATCGGTCGA | -0.693 |
| TCTTTGATTAGGAAAGGGAACTCCCTGACCGCCTAGGGAGATTAGAGTATCGGTCGA | -0.639 |
| GCTGACCTTTGGTCTAAACCTACTTAGATCGCCTAGGGAGATTAGAGTATCGGTCGA | 4.25 |
| GGGCCAGCAAGAGGTGACCCCAGGGCAAAGGCCTAGGGAGATTAGAGTATCGGTCGA | 2.92 |
| ATAAGTTTTCTCATAAAACACCCACCTTGTGCCTAGGGAGATTAGAGTATCGGTCGA | -0.452 |
| CAGATGGATTGATAGACTTATCTCAGCCTGGCCTAGGGAGATTAGAGTATCGGTCGA | -0.761 |
| TTCTGGTCAAAGGTCAATGAAGCTCTTGCTGCCTAGGGAGATTAGAGTATCGGTCGA | 5.65 |
| TTCTGTTCAATGGTGCTTTTGATATTGTTGGCCTAGGGAGATTAGAGTATCGGTCGA | 2.06 |

| Sequence | binding signal [log2 normalized intensity] |
| --- | --- |
| TCAGATAGCTTTAGCCGGACTTTGTCCTTTGCCTAGGGAGATTAGAGTATCGGTCGA | 7.78 |
| TTGACCTTCGAACCCTTGCCATTTACATCAGCCTAGGGAGATTAGAGTATCGGTCGA | 5.38 |
| AGCATTTTTGTATGCATAAGGCCTTGGACCGCCTAGGGAGATTAGAGTATCGGTCGA | 3.11 |
| AGAGGGGGTTTGTTTTTTGCCCTTTGTACCGCCTAGGGAGATTAGAGTATCGGTCGA | 8.01 |
| TTTCTCTTTTGACCTTTGGACTTTCACATTGCCTAGGGAGATTAGAGTATCGGTCGA | 10.5 |
| CTGCCAAAGTTCAGCCTTGGGGCCATTCCAGCCTAGGGAGATTAGAGTATCGGTCGA | 0.325 |
| CACTATCACCAGGATGGGCCATGACCTTTAGCCTAGGGAGATTAGAGTATCGGTCGA | 4.48 |
| AGAAAACACAGAGATCTGATCAAAGGTCATGCCTAGGGAGATTAGAGTATCGGTCGA | 5.9 |
| GTAACCTCAAAGGAGGTCAGAACTGTGGACGCCTAGGGAGATTAGAGTATCGGTCGA | 1.22 |
| GGACTTCGCTCCGCCGCTAGGTGGCGGGCTGCCTAGGGAGATTAGAGTATCGGTCGA | 1.42 |
| GAGTAGGTTCTCAGCTGACATTGGTGGAATGCCTAGGGAGATTAGAGTATCGGTCGA | 1.36 |
| GTGGACTTTGCCTGCCCATCCCGTGGACTCGCCTAGGGAGATTAGAGTATCGGTCGA | 3.88 |
| ATCTCAGCTCACTGTAACCTTTGCCCCCCTGCCTAGGGAGATTAGAGTATCGGTCGA | 8.75 |
| TGATAGCCTTTTACCTTGGCAGCCACTGAGGCCTAGGGAGATTAGAGTATCGGTCGA | -0.876 |
| TGTGGGCCTCACACCCTCTAGGGTAGATAAGCCTAGGGAGATTAGAGTATCGGTCGA | -0.451 |
| GTCTTGAGCGCAAATGATCAAAGGTCGGTTGCCTAGGGAGATTAGAGTATCGGTCGA | 5.6 |
| GGGTCATGGAGCTGGAGGGCAAAGGTCAGAGCCTAGGGAGATTAGAGTATCGGTCGA | 7.97 |
| CTGCAGTGTGACCTTTGCCTTCTTGACATCGCCTAGGGAGATTAGAGTATCGGTCGA | 5.94 |
| GCAGAAATCAACTGCCCTCTGCCTTTCAGGGCCTAGGGAGATTAGAGTATCGGTCGA | -0.661 |
